# According to PubChem BioAssay AID1159580 (chemical genetic matrix, 2015):
# About 2,000 (36%) of roughly 5,500 compounds were called active. Inconclusive results (about 18%) are left out. This is one part of the list. Values without a mark were called inactive. Rule as the data show it: active = normalized growth mostly below about 0.91 (no sharp cut-off); inconclusive = no clear call, values can overlap the other calls; inactive = mostly above about 0.92.
# Test: chemical genetic growth profiling, strain panel (AID 1159580);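 also: tested at 20 µM; growth read once vehicle control cultures reached saturation at 30 °C; 1 = growth at the plate median or of vehicle wells; lower values mean less growth of the strain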
# Conditions: S. cerevisiae deletion strains, growth OD
# [1] = locus YDL101C, strain DUN1, stronger effect = lower value
# [2] = locus YHR030C, strain SLT2, stronger effect = lower value
# [3] = locus YNL153C, strain GIM3, stronger effect = lower value
# [4] = locus YNL322C, strain KRE1, stronger effect = lower value
smiles,measurement,setting,value
O=C(Nc1ccccc1C(=O)NC1CCCCNC1=O)c1cccs1 (configuration not stated),normalized growth,"locus YAL013W, strain DEP1, stronger effect = lower value",1
same,normalized growth,"locus YBR229C, strain ROT2, stronger effect = lower value",1.01
same,normalized growth,[1],1
same,normalized growth,"locus YDL134C, strain PPH21, stronger effect = lower value",1.01
same,normalized growth,"locus YDR150W, strain NUM1, stronger effect = lower value",0.996
same,normalized growth,"locus YEL061C, strain CIN8, stronger effect = lower value",1.01
same,normalized growth,"locus YGR078C, strain PAC10, stronger effect = lower value",1
same,normalized growth,[2],1.02
same,normalized growth,"locus YHR087W, strain rtc3, stronger effect = lower value",1.02
same,normalized growth,"locus YJL187C, strain SWE1, stronger effect = lower value",1.01
same,normalized growth,"locus YJR043C, strain POL32, stronger effect = lower value",0.972
same,normalized growth,"locus YJR075W, strain HOC1, stronger effect = lower value",1.02
same,normalized growth,"locus YLR039C, strain RIC1, stronger effect = lower value",1.06
same,normalized growth,"locus YLR058C, strain SHM2 (second series), stronger effect = lower value",1
same,normalized growth,"locus YLR085C, strain ARP6, stronger effect = lower value",1.01
same,normalized growth,"locus YLR262C, strain YPT6, stronger effect = lower value",1.03
same,normalized growth,"locus YML094W, strain GIM5, stronger effect = lower value",1.02
same,normalized growth,"locus YMR219W, strain ESC1, stronger effect = lower value",1.01
same,normalized growth,"locus YMR263W, strain SAP30, stronger effect = lower value",1.01
same,normalized growth,[3],1
same,normalized growth,"locus YNL298W, strain CLA4 (second series), stronger effect = lower value",1.03
same,normalized growth,[4],1
same,normalized growth,"locus YNR030W, strain Alg12, stronger effect = lower value",1.02
same,normalized growth,"locus YPL055C, strain LGE1, stronger effect = lower value",0.998
same,normalized growth,"locus YPL241C, strain CIN2, stronger effect = lower value",1.03
same,normalized growth,"locus YPR135W, strain CTF4, stronger effect = lower value",1.01
O=C(O)[C@@H]1C[C@H](C(=O)O)N1,normalized growth,"locus YAL040C, strain CLN3, stronger effect = lower value",0.943
same,normalized growth,"locus YCL061C, strain MRC1 (second series), stronger effect = lower value",0.984
same,normalized growth,"locus YDR363W, strain ESC2, stronger effect = lower value",1.06
same,normalized growth,"locus YER002W, strain NOP16, stronger effect = lower value",0.988
same,normalized growth,[3],0.986
same,normalized growth,"locus YNL175C, strain NOP13, stronger effect = lower value",0.99
same,normalized growth,"locus YNL197C, strain WHI3, stronger effect = lower value",0.967
same,normalized growth,"locus YNL224C, strain SQS1, stronger effect = lower value",0.965
same,normalized growth,[4],0.987
same,normalized growth,"locus YOR083W, strain WHI5 (second series), stronger effect = lower value",0.973
O=C(NCc1ccco1)c1ccc(Oc2cc(Cl)cc(Cl)c2)o1,normalized growth,"locus YAR019C, strain CDC15, stronger effect = lower value",0.961
same,normalized growth,"locus YBL105C, strain PKC1, stronger effect = lower value",0.96
same,normalized growth,"locus YBR135W, strain CKS1, stronger effect = lower value",0.964
same,normalized growth,"locus YBR136W, strain MEC1, stronger effect = lower value",0.964
same,normalized growth,"locus YBR160W, strain CDC28, stronger effect = lower value",0.967
same,normalized growth,"locus YDL017W, strain CDC7, stronger effect = lower value",0.969
same,normalized growth,"locus YDL028C, strain MPS1, stronger effect = lower value",0.967
same,normalized growth,[1],0.964
same,normalized growth,"locus YDL108W, strain KIN28, stronger effect = lower value",0.96
same,normalized growth,"locus YDL132W, strain cdc53, stronger effect = lower value",0.957
same,normalized growth,"locus YDL214C, strain PRR2, stronger effect = lower value",0.936
same,normalized growth,"locus YDR052C, strain DBF4, stronger effect = lower value",0.968
same,normalized growth,"locus YDR054C, strain cdc34, stronger effect = lower value",0.957
same,normalized growth,"locus YDR226W, strain ADK1, stronger effect = lower value",0.959
same,normalized growth,"locus YDR477W, strain SNF1, stronger effect = lower value",0.952
same,normalized growth,"locus YER123W, strain YCK3, stronger effect = lower value",0.932
same,normalized growth,"locus YER133W, strain GLC7, stronger effect = lower value",0.932
same,normalized growth,"locus YFL009W, strain cdc4, stronger effect = lower value",0.957
same,normalized growth,"locus YFL029C, strain CAK1, stronger effect = lower value",0.951
same,normalized growth,"locus YFR003C, strain YPI1, stronger effect = lower value",0.962
same,normalized growth,"locus YFR019W, strain FAB1, stronger effect = lower value",0.96
same,normalized growth,"locus YFR028C, strain CDC14, stronger effect = lower value",0.957
same,normalized growth,"locus YGR040W, strain KSS1, stronger effect = lower value",0.948
same,normalized growth,"locus YGR052W, strain FMP48, stronger effect = lower value",0.95
same,normalized growth,"locus YGR092W, strain DBF2, stronger effect = lower value",0.957
same,normalized growth,[2],1.05
same,normalized growth,"locus YHR079C, strain IRE1, stronger effect = lower value",1
same,normalized growth,"locus YHR082C, strain KSP1, stronger effect = lower value",0.994
same,normalized growth,"locus YHR205W, strain SCH9, stronger effect = lower value",0.952
same,normalized growth,"locus YIL147C, strain SLN1, stronger effect = lower value",0.964
same,normalized growth,"locus YJL095W, strain BCK1, stronger effect = lower value",0.931
same,normalized growth,"locus YJL128C, strain PBS2, stronger effect = lower value",0.914
same,normalized growth,"locus YJL157C, strain FAR1, stronger effect = lower value",0.941
same,normalized growth,"locus YJR016C, strain ILV3, stronger effect = lower value",0.955
same,normalized growth,"locus YJR066W, strain TOR1 (second series), stronger effect = lower value",0.974
same,normalized growth,"locus YJR066W, strain TOR1, stronger effect = lower value",1.03
same,normalized growth,"locus YKL048C, strain ELM1, stronger effect = lower value",0.939
same,normalized growth,"locus YKL067W, strain YNK1, stronger effect = lower value",0.945
same,normalized growth,"locus YKL101W, strain HSL1, stronger effect = lower value",0.917
same,normalized growth,"locus YKL193C, strain SDS22, stronger effect = lower value",0.958
same,normalized growth,"locus YKL203C, strain TOR2, stronger effect = lower value",1.01
same,normalized growth,"locus YLR113W, strain HOG1, stronger effect = lower value",0.761 (active)
same,normalized growth,"locus YLR133W, strain CKI1, stronger effect = lower value",0.931
same,normalized growth,"locus YLR403W, strain SFP1, stronger effect = lower value",0.968
same,normalized growth,"locus YML070W, strain DAK1, stronger effect = lower value",0.94
same,normalized growth,"locus YMR001C, strain CDC5, stronger effect = lower value",0.956
same,normalized growth,"locus YMR205C, strain PFK2 (second series), stronger effect = lower value",0.942
same,normalized growth,"locus YMR277W, strain FCP1, stronger effect = lower value",0.958
same,normalized growth,"locus YNL006W, strain LST8, stronger effect = lower value",0.971
same,normalized growth,"locus YNL020C, strain ARK1, stronger effect = lower value",0.939
same,normalized growth,"locus YNL161W, strain CBK1, stronger effect = lower value",0.967
same,normalized growth,"locus YNL183C, strain NPR1, stronger effect = lower value",0.963
same,normalized growth,"locus YNL207W, strain RIO2, stronger effect = lower value",0.947
same,normalized growth,"locus YNL222W, strain SSU72, stronger effect = lower value",0.964
same,normalized growth,"locus YNL307C, strain MCK1 (second series), stronger effect = lower value",0.93
same,normalized growth,"locus YOL078W, strain AVO1, stronger effect = lower value",0.953
same,normalized growth,"locus YOL136C, strain PFK27, stronger effect = lower value",0.907
same,normalized growth,"locus YOR061W, strain CKA2, stronger effect = lower value",0.942
same,normalized growth,"locus YOR119C, strain RIO1, stronger effect = lower value",1.01
same,normalized growth,"locus YOR231W, strain MKK1, stronger effect = lower value",0.883
same,normalized growth,"locus YOR329C, strain SCD5, stronger effect = lower value",0.965
same,normalized growth,"locus YPL031C, strain PHO85, stronger effect = lower value",0.942
same,normalized growth,"locus YPL153C, strain RAD53, stronger effect = lower value",0.969
same,normalized growth,"locus YPL204W, strain HRR25, stronger effect = lower value",0.941
same,normalized growth,"locus YPL209C, strain IPL1, stronger effect = lower value",0.961
same,normalized growth,"locus YPL256C, strain CLN2, stronger effect = lower value",0.906
same,normalized growth,"locus YPR025C, strain CCL1, stronger effect = lower value",0.961
same,normalized growth,"locus YPR106W, strain ISR1, stronger effect = lower value",0.958
same,normalized growth,"locus YPR111W, strain DBF20, stronger effect = lower value",0.949
same,normalized growth,"strain NNK1, stronger effect = lower value",0.942
same,normalized growth,"strain TSCII, stronger effect = lower value",0.955
